According to ChEMBL document CHEMBL3988442, “University of Dundee, Small-Polar-MMV Screening Library” (2021):
For some assays here: Results with a measured potency or affinity are listed apart.

What was measured:
Parameters in all cases: scale not given: direction of the effect not stated beside the values
[1] = target: Protein translocase subunit SecA (Escherichia coli (strain K12)) (UniProt P10408); experiment: Assay to Identify E. coli SecA ATPase Inhibitors; format: functional; settings: 30 µM
[2] = target: T1, Ubiquitin-activating enzyme e1, putative (Leishmania donovani (strain BPK282A1)) (UniProt E9BSI1); experiment: Leishmania donovani Ubiquitin Activating Enzyme (LdE1); format: functional; settings: 30 µM
T1 sequence (whole entry): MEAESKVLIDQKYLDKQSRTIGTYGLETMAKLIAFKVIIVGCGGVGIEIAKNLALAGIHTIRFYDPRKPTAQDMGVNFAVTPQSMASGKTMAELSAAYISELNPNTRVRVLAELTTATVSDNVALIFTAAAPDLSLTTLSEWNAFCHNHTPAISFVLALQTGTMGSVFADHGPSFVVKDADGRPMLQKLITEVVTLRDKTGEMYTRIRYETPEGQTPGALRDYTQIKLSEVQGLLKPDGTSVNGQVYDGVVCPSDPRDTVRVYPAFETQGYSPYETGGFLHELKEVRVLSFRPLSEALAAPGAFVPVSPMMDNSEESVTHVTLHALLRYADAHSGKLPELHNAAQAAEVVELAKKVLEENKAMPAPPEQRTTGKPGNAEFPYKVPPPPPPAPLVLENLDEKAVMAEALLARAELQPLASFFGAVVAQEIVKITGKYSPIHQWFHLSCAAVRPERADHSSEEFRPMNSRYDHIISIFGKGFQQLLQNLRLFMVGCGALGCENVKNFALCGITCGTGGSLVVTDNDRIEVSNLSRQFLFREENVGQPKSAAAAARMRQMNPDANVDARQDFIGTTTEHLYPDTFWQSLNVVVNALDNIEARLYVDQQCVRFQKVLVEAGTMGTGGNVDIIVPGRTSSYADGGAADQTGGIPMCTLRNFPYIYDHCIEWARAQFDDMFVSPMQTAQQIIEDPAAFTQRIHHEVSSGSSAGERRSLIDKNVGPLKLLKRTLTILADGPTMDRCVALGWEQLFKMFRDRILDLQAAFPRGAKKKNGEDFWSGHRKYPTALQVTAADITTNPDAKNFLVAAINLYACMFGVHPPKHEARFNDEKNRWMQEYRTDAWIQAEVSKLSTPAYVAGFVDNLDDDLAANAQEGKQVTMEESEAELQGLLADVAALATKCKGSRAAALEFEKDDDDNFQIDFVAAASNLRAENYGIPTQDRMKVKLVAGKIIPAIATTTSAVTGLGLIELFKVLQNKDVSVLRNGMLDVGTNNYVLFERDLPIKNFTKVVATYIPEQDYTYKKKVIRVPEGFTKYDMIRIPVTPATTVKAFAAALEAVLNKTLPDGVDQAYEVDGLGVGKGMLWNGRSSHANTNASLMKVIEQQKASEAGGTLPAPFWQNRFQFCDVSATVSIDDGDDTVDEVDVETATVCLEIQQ

[3] = target: Sialic acid-binding Ig-like lectin 9 (Homo sapiens) (UniProt Q9Y336); experiment: Hs-Siglec9 ALPHAscreen SOP 20170721; settings: 10 µM
Trypanosoma cruzi = experiment: Trypanosoma cruzi phosphomannomutase and mannose-1-phosphate guanylyltransferase assay; format: functional; settings: 10 µM
[4] = target: T2, Arginase-2, mitochondrial (Homo sapiens) (UniProt P78540); experiment: in vitro enzyme assay to detect the production of urea directly proportional to the activity of Arginase II; format: functional; settings: 33.3 µM; note: in the data most compounds retested in dose-response had high values
T2 sequence (whole entry): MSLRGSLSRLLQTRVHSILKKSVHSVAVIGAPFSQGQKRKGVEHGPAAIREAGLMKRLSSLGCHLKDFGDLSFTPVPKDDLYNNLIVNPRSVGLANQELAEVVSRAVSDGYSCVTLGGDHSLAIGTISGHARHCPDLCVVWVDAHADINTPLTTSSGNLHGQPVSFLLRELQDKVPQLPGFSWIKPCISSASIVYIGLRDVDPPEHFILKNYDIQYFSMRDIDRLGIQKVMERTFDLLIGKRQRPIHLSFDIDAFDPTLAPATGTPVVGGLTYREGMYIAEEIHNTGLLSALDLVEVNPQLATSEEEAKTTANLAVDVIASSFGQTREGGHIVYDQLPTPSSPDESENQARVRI

[5] = target: T3, Proteasome subunit beta (Trypanosoma cruzi) (UniProt O96673); experiment: Trypanosoma cruzi proteasome chymotrypsin-like activity (TcProtChymo) assay.; note: in the data most compounds retested in dose-response had high values; format: functional; settings: 9.37 µM
T3 sequence (whole entry): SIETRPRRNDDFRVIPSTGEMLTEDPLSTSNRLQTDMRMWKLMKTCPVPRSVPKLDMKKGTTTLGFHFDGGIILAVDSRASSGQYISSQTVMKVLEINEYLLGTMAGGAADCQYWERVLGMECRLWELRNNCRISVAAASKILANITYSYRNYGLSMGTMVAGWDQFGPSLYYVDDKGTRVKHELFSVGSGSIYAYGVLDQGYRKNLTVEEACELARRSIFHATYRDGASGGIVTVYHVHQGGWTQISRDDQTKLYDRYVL

Homo sapiens = organism: Homo sapiens; experiment: To identify inhibition of the IFN signalling (Jak-Stat) pathway via expression of an eGFP reporter gene under the control of an IFN-stimulated response element (ISRE) containing MxA promoter.; format: functional; settings: 30 µM
[6] = target: T4, Tyrosyl-tRNA synthetase, putative (Trypanosoma cruzi (strain CL Brener)) (UniProt Q4DSP6); experiment: Trypanosoma cruzi tyrosyl tRNA synthetase (TcYRS) _High Tyrosine SOP; format: functional; settings: 30 µM; note: in the data most compounds retested in dose-response had high values
T4 sequence (whole entry): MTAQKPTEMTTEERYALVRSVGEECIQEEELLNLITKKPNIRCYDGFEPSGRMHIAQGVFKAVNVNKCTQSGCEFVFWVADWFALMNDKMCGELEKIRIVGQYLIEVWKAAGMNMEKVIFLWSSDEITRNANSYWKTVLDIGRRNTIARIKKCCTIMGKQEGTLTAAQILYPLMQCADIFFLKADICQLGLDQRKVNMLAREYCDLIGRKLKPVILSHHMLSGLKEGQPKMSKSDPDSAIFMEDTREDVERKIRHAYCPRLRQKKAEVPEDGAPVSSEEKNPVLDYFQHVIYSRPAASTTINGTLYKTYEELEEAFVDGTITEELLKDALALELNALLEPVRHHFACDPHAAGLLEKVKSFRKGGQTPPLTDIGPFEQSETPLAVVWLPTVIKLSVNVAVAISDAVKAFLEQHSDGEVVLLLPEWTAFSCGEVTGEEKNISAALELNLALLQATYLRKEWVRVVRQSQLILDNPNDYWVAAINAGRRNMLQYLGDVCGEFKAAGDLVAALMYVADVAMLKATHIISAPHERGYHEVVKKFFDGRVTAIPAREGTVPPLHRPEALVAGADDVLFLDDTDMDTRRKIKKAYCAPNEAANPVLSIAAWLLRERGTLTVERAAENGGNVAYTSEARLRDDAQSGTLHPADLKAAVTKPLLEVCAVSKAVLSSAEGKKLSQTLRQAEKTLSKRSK

[7] = target: T4, Tyrosyl-tRNA synthetase, putative (Trypanosoma cruzi (strain CL Brener)); experiment: Trypanosoma cruzi tyrosyl tRNA synthetase (TcYRS) SOP; format: functional; settings: 30 µM
[8] = target: Chromo domain-containing protein 1 (Saccharomyces cerevisiae (strain ATCC 204508 / S288c) (Baker's yeast)) (UniProt P32657); experiment: ScCHD-1 Enzyme Inhibition Assay; format: functional; settings: 30 µM; note: in the data most compounds retested in dose-response had high values
Chain of Chromo domain-containing protein 1 (Saccharomyces cerevisiae (strain ATCC 204508 / S288c) (Baker's yeast)) (P32657 whole entry, the tested form may be a part): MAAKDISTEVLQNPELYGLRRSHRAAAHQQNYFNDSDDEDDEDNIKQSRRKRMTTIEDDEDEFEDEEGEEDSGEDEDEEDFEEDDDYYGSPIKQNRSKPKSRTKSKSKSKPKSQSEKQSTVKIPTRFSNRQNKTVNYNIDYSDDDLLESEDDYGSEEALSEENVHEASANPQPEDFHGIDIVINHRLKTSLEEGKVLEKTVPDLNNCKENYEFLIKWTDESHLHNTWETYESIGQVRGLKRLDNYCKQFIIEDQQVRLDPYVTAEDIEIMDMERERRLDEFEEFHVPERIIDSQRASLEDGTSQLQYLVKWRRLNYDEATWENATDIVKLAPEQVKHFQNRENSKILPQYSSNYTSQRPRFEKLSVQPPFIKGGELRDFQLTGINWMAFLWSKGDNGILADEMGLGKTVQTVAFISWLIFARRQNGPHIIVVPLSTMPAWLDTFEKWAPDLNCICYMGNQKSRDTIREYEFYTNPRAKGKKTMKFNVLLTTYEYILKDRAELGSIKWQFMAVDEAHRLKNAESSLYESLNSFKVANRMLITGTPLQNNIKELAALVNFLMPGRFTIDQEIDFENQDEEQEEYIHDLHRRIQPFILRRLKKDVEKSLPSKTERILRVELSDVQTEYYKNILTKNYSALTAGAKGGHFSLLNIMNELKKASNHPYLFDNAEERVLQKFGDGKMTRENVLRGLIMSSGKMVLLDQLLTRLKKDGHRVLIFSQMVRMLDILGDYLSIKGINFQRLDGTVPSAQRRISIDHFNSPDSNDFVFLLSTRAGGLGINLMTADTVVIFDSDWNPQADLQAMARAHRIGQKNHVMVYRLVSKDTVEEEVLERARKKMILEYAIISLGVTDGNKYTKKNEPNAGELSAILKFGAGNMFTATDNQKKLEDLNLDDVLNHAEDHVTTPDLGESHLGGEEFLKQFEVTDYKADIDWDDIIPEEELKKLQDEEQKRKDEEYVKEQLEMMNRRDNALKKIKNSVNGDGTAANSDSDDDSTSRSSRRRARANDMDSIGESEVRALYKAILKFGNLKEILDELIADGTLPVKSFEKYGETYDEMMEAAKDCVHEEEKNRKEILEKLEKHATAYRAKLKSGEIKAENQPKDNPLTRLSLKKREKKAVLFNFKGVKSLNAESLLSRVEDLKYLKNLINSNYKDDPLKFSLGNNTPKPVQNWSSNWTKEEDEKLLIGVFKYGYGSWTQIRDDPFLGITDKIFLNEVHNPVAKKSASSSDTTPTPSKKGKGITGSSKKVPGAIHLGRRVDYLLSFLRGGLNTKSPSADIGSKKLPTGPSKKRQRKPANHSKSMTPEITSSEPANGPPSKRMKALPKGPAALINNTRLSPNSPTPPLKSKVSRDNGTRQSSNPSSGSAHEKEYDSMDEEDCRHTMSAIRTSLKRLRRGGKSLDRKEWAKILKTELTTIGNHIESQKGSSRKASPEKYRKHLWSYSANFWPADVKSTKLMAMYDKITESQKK

Chain of Sialic acid-binding Ig-like lectin 9 (Homo sapiens) (Q9Y336 whole entry): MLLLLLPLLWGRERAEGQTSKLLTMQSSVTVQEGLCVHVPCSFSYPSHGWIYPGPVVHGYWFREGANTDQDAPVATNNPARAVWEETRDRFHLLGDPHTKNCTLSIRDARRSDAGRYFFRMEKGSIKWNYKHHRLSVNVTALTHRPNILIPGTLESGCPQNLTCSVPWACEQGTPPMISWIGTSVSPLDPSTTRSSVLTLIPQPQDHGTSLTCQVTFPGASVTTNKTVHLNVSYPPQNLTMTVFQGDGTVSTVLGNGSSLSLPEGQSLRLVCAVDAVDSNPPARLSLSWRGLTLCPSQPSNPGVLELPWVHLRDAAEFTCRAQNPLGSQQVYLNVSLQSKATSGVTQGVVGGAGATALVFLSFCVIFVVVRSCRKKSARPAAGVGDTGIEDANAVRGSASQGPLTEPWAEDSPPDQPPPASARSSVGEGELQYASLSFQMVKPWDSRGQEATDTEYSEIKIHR
Chain of Protein translocase subunit SecA (Escherichia coli (strain K12)) (P10408 whole entry): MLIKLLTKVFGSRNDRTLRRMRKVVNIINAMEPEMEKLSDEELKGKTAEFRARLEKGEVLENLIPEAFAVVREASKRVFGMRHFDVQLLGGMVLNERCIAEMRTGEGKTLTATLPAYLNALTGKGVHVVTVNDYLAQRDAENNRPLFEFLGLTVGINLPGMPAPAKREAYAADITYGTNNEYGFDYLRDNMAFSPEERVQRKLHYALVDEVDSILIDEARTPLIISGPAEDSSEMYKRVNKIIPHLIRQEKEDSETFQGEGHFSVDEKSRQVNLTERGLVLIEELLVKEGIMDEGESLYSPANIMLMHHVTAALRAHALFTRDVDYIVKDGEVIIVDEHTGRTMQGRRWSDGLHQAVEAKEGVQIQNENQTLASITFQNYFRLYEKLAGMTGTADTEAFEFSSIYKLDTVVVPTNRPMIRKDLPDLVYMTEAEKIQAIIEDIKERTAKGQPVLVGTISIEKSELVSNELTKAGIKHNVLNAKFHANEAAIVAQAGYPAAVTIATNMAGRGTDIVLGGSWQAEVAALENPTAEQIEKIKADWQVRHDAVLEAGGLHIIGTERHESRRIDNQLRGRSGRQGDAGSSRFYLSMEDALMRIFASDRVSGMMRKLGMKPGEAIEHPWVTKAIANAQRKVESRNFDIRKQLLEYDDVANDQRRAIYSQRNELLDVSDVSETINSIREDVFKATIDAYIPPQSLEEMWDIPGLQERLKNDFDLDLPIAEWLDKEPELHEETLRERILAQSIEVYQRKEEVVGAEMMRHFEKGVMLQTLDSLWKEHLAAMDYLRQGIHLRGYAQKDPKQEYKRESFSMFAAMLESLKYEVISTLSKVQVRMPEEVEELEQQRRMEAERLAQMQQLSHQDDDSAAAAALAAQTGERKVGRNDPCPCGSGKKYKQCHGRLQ

Structure (SMILES) | Percent Effect [1] | Percent Effect [2] | Percent Effect [3] | Percent Effect (Trypanosoma cruzi) | Percent Effect [4] | Percent Effect [5] | Percent Effect (Homo sapiens) | Percent Effect [6] | Percent Effect [7] | Percent Effect [8]
c1cnnc(N2CCCC(NCc3nnc(-c4ccco4)o3)C2)c1 (stereo not given) | -0.0972% | 25.6% | -15.5% | 1.03% | -0.82% | 25.2% | -0.0242% | 9.09% | 22.9% | -1.66%
Cc1noc(C)c1C(=O)N1C[C@H]2CCC[C@@]2(COc2ccccn2)C1 | -6.59% | 11.7% | 1.71% | 8.28% | -7.29% | 12.3% | -28.1% | 3.68% | 12.8% | -2.44%
O=C1COC2(COCCN(Cc3ccsc3)C2)CN1c1ccc(F)cc1 (stereo not given) | -4.18% | 1.3% | 13.2% | -5.36% | 1.22% | 10.3% | -0.829% | 4.74% | 7.69% | -1.9%
CCCc1cc(C(=O)N2CCCC2c2cccnc2)[nH]n1 (stereo not given) | -2.28% | 13.5% | 7.33% | 2.81% | 4.54% | 17.1% | 10.1% | 4.79% | 14.6% | -3.7%
Cn1cc(CN2C[C@@H]3COC[C@]3(CNC(=O)c3ccsc3)C2)cn1 | -3% | -1.3% | 16.9% | -3.6% | -5.26% | 9.27% | -6.13% | -1.58% | 0% | -2.4%
c1cnc(N2CCC3(CC2)CN(CC2CC2)c2ccccc23)nc1 | -2.71% | -9.09% | 0.418% | 2.81% | -2.28% | -0.0858% | 15% | 33.8% | 20% | 9.61%
Cn1cnc2c1CCN(Cc1csc(-c3ccsc3)n1)C2 | -0.725% | 0% | -11.7% | -1.41% | 3.69% | 13.2% | 27.3% | 11% | 13.2% | 25%
Cc1nc(-c2nnc[nH]2)sc1C(=O)N(Cc1cccnc1)C1CC1 | -4.44% | 12.8% | -5.72% | 6.67% | -0.41% | 7.42% | 9.73% | 2.39% | 18.1% | -6.07%
CC(c1cccc(S(N)(=O)=O)c1)N(C)CCOc1ccccc1 (stereo not given) | -0.74% | -15.6% | 10.5% | -4.48% | -5.12% | 2.1% | 14.4% | -1.96% | -2.35% | 1.25%
Cc1nc(C)n(CC2CCCN2Cc2cn3ccsc3n2)n1 (stereo not given) | 1.01% | 12.8% | -7.58% | -2.72% | -1.23% | 19% | 27.5% | 3.35% | 13.2% | -5.22%
CC(C)(C)n1ncc2c1NC(=O)CC2c1ccccc1 (stereo not given) | -4.86% | 5.41% | 5.59% | 2.23% | -3.15% | 13.2% | 12.2% | 3.72% | 14.6% | 96%
